Data: PubChem BioAssay (EPA / NIEHS)
Active and inactive are the calls of the source. How the source made its calls: active means hit-call score of the fitted dose curve at least 0.9, where 1 is the maximum; inactive means score below 0.9.

Experiments:
[1] = target: Bile acid receptor (Homo sapiens) (UniProt Q96RI1); test: ATG_IR1_CIS: Attagene CIS-FACTORIAL HepG2 Assay for human Nuclear Receptor Subfamily 1 Group H Member 4 (NR1H4), IR1 submotif (AID 2282946); conditions: IR1 reporter transcription, actives raise or lower the signal
Bile acid receptor (Homo sapiens), sequence (Q96RI1 whole entry, looked up): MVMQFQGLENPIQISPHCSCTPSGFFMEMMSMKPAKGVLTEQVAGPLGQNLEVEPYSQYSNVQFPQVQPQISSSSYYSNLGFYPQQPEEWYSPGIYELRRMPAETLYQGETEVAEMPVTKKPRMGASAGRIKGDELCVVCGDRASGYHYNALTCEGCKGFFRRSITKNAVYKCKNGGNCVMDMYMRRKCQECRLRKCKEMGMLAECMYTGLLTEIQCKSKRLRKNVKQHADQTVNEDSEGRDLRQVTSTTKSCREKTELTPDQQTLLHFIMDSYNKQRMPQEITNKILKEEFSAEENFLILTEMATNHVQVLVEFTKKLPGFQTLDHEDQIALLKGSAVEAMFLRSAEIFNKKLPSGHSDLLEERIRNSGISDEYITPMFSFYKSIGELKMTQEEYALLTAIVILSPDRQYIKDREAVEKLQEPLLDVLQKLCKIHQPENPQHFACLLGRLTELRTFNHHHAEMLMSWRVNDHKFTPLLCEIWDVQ
Outline: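 Transient MRTU transfection, HepG2; 24 h dosing; RNA → RT-PCR → 6-FAM primer extension → HpaI digest → capillary electrophoresis fluorescence. Gain/loss of signal fitted relative to DMSO.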

[2] = ATG_ISRE_CIS: Attagene CIS-FACTORIAL HepG2 Assay for human Interferon Regulatory Factor 1 (IRF1) binding to an Interferon-Stimulated Response Element (ISRE) (AID 2282948); conditions: HepG2 ISRE cis-reporter (Attagene), mRNA transcription readout; actives raise or lower the signal
Outline: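 Quantitation relies on labelled RT-PCR fragments separated by capillary electrophoresis. Human HepG2 cells bearing cis-promoter reporter constructs were treated 24 h; DMSO served as baseline for bidirectional fitting.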

[3] = ATG_M_32_CIS: Attagene CIS-FACTORIAL HepG2 Assay for M32 Transcription Factor (Internal Marker) (AID 2282949); conditions: HepG2 Attagene cis-factorial M32 reporter, mRNA; actives raise or lower the signal;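 further: background control marker of the multiplexed CIS panel rather than a real target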
Outline: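 Following 24 h chemical exposure of HepG2 cells transiently expressing cis-promoter reporter constructs, reporter transcript levels were determined by RT-PCR with fluorescent labelling and capillary electrophoresis, then fitted bidirectionally against DMSO.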

[4] = ATG_M_06_CIS: Attagene CIS-FACTORIAL HepG2 Assay for M06 Transcription Factor (Internal Marker) (AID 2282950); conditions: HepG2 Attagene CIS-FACTORIAL M06 internal marker reporter; actives raise or lower the signal
Outline: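 HepG2 cells transiently transfected with cis-regulated multiple reporter transcription units were exposed to chemical for 24 h; reporter mRNA was quantified by RT-PCR, 6-FAM primer labelling, HpaI digestion and capillary electrophoresis, fitted bidirectionally against DMSO.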

[5] = target: Hypoxia-inducible factor 1-alpha (Homo sapiens) (UniProt Q16665); test: ATG_HIF1a_CIS: Attagene CIS-FACTORIAL HepG2 Assay for human Hypoxia Inducible Factor 1 (HIF1A) (AID 2282951); conditions: HepG2 Attagene cis-factorial HIF1a reporter transcription; actives raise or lower the signal
Hypoxia-inducible factor 1-alpha (Homo sapiens), sequence (Q16665 whole entry, looked up): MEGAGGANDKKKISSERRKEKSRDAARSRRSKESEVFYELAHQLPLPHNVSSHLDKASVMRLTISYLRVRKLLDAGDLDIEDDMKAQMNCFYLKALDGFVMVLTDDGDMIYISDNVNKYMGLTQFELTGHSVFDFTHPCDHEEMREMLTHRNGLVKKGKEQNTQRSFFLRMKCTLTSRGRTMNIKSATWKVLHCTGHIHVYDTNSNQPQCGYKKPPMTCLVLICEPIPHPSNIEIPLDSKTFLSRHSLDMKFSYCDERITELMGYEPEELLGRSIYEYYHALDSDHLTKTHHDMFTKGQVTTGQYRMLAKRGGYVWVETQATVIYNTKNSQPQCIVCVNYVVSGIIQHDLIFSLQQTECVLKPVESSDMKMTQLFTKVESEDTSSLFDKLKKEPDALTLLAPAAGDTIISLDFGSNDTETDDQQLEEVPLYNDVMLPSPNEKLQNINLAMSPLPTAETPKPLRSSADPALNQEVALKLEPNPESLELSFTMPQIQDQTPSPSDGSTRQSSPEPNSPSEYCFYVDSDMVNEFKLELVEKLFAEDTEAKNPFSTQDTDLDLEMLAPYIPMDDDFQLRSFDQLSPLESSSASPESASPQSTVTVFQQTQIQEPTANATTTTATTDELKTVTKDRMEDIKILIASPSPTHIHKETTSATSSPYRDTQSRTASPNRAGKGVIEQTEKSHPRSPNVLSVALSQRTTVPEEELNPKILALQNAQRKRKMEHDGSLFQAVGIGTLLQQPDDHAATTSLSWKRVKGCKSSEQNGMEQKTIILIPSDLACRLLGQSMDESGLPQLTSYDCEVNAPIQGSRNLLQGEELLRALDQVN
Outline: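 RT-PCR/capillary electrophoresis fluorescence readout of reporter transcripts from endogenous-TF-driven cis elements in transfected HepG2 cells, 24 h exposure; activity fitted in both directions against DMSO controls.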

[6] = target: Hepatocyte nuclear factor 6 (Homo sapiens) (UniProt Q9UBC0); test: ATG_HNF6_CIS: Attagene CIS-FACTORIAL HepG2 Assay for human Hepatocyte Nuclear Factor 6 (HNF6) (AID 2282952); conditions: HepG2 Attagene cis-factorial HNF6 reporter transcription; actives raise or lower the signal
Hepatocyte nuclear factor 6 (Homo sapiens), sequence (Q9UBC0 whole entry, looked up, the tested form may be a part): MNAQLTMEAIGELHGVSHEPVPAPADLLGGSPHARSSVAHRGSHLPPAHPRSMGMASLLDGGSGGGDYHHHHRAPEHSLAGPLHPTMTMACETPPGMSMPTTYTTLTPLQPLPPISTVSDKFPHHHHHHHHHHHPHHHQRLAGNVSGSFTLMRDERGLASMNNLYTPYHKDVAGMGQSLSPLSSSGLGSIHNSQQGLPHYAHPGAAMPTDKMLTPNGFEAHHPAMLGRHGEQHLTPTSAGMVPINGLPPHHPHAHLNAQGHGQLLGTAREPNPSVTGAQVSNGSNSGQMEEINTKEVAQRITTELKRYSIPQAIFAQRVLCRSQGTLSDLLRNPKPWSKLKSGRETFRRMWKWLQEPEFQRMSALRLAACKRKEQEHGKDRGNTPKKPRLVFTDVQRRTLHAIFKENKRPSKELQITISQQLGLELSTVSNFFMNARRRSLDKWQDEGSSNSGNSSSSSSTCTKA
Outline: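 Reporter mRNA induction or loss in HepG2 after 24 h exposure; transient cis-MRTU transfection; fragments quantified by capillary electrophoresis; bidirectional analysis, DMSO as negative control.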

[7] = target: Heat shock factor protein 1 (Homo sapiens) (UniProt Q00613); test: ATG_HSE_CIS: Attagene CIS-FACTORIAL HepG2 Assay for human Heat Shock Transcription Factor 1 (HSE) (AID 2282953); conditions: HepG2 HSE cis-reporter, Attagene RNA transcription; actives raise or lower the signal
Heat shock factor protein 1 (Homo sapiens), sequence (Q00613 whole entry, looked up): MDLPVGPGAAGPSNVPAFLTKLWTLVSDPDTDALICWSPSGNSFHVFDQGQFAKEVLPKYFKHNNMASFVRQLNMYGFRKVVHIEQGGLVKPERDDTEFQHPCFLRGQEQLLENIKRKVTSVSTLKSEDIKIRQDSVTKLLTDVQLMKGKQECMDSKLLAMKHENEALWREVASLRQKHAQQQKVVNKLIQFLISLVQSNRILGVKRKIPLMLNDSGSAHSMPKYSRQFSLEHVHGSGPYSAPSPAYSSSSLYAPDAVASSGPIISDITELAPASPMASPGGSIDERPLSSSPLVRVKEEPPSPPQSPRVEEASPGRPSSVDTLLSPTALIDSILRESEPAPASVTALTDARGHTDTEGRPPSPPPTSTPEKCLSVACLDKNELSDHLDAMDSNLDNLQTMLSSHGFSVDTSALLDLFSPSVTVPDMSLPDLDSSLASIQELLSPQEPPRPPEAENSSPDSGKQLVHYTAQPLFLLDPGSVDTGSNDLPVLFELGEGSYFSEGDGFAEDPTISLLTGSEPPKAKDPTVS
Outline: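 HepG2 cells transiently transfected with multiple reporter transcription units under cis-regulatory promoter control, measuring endogenous transcription factor activity. After 24 h chemical exposure, reporter mRNA quantified by RT-PCR, fluorescent labelling, HpaI digestion and capillary electrophoresis; bidirectional fit versus DMSO.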

[8] = ATG_MRE_CIS: Attagene CIS-FACTORIAL HepG2 Assay for human Metal Responsive Element (MRE) (AID 2282954); conditions: HepG2 MRE cis-reporter transcription, Attagene multiplex; actives raise or lower the signal
Outline: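 HepG2 cells transiently transfected with multiple cis-element reporter units measure endogenous MTF1-driven transcription. After 24 h compound exposure, reporter mRNA is quantified by RT-PCR with 6-FAM labelling, HpaI digestion and capillary electrophoresis; bidirectional fits versus DMSO.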

[9] = ATG_PBREM_CIS: Attagene CIS-FACTORIAL HepG2 Assay for human Phenobarbital-responsive Enhancer Module (PBREM) (AID 2282955); conditions: HepG2 PBREM cis-reporter, Attagene multiplexed transcription; actives raise or lower the signal
Outline: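 Reporter mRNA read by RT-PCR, 6-FAM primer extension, HpaI digestion and capillary electrophoresis. Transfected HepG2 cells, 24 h compound exposure. Gain or loss of signal fitted bidirectionally relative to DMSO baseline.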

[10] = target: Paired box protein Pax-6 (Homo sapiens) (UniProt P26367); test: ATG_Pax6_CIS: Attagene CIS-FACTORIAL HepG2 Assay for human Paired Box 6 (PAX6) (AID 2282956); conditions: HepG2 CIS-FACTORIAL PAX6 reporter transcription, RNA readout; actives raise or lower the signal
Paired box protein Pax-6 (Homo sapiens), sequence (P26367 whole entry, looked up): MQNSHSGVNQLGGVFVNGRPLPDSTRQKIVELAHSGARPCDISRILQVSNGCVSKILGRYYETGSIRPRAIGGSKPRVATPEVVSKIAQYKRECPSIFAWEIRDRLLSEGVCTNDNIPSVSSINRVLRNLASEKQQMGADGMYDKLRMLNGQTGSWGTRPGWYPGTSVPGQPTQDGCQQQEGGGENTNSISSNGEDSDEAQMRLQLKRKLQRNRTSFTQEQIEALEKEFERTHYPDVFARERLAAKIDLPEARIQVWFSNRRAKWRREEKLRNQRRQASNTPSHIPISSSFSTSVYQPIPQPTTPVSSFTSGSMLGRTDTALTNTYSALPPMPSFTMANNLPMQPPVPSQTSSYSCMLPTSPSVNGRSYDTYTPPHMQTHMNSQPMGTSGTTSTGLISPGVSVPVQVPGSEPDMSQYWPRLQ
Outline: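 After twenty-four hours of chemical exposure, transfected HepG2 cells are harvested for RNA. Cis-promoter reporter transcripts are amplified, fluorescently labelled and sized by capillary electrophoresis, with gain and loss of signal scored against DMSO.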

[11] = ATG_PXRE_CIS: Attagene CIS-FACTORIAL HepG2 Assay for human Pregnane X Receptor Element (PXRE) (AID 2282957); conditions: HepG2 Attagene CIS-FACTORIAL PXRE reporter, mRNA; actives raise or lower the signal
Outline: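 Transiently transfected HepG2 cells were dosed and incubated for 24 h. RNA was then isolated, DNase-treated, reverse-transcribed and reporter sequences amplified. Labeled, HpaI-digested fragments were quantified by capillary electrophoresis against DMSO.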

[12] = ATG_PPRE_CIS: Attagene CIS-FACTORIAL HepG2 Assay for human Peroxisome Proliferator-activated Response Element (PPRE) (AID 2282958); conditions: HepG2 PPRE cis-element reporter, Attagene transcription factor profiling; actives raise or lower the signal
Outline: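 Read-out: fluorescent reporter mRNA fragments resolved by capillary electrophoresis after RT-PCR. HepG2 cells carried transiently transfected PPRE-driven cis reporter constructs and were dosed for 24 h; gain or loss of signal fitted relative to DMSO.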

[13] = ATG_RORE_CIS: Attagene CIS-FACTORIAL HepG2 Assay for human RAR-related Orphan Receptor Element (RORE) (AID 2282959); conditions: HepG2 Attagene cis-factorial RORE reporter, mRNA; actives raise or lower the signal
Outline: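 Readout: fluorescent reporter mRNA by RT-PCR plus capillary electrophoresis, 24 h after dosing transfected HepG2 cells. Endogenous transcription factor activity on a cis promoter element is measured. Gain or loss of signal fitted against DMSO.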

[14] = ATG_Sox_CIS: Attagene CIS-FACTORIAL HepG2 Assay for human SRY-box transcription factor (SOX) (AID 2282960); conditions: HepG2 Attagene cis-factorial SOX reporter, mRNA; actives raise or lower the signal
Outline: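 Read-out: fluorescent RT-PCR products of SOX1-linked reporter transcripts resolved by capillary electrophoresis, fitted bidirectionally against DMSO. Transiently transfected HepG2 cells, 24 h after chemical exposure, endogenous transcription factor activity.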

[15] = target: Transcription factor Sp1 (Homo sapiens) (UniProt P08047); test: ATG_Sp1_CIS: Attagene CIS-FACTORIAL HepG2 Assay for human Specificity Protein 1 (Sp1) (AID 2282961); conditions: HepG2 Sp1 cis-reporter transcription, actives raise or lower the signal
Transcription factor Sp1 (Homo sapiens), sequence (P08047 whole entry, looked up): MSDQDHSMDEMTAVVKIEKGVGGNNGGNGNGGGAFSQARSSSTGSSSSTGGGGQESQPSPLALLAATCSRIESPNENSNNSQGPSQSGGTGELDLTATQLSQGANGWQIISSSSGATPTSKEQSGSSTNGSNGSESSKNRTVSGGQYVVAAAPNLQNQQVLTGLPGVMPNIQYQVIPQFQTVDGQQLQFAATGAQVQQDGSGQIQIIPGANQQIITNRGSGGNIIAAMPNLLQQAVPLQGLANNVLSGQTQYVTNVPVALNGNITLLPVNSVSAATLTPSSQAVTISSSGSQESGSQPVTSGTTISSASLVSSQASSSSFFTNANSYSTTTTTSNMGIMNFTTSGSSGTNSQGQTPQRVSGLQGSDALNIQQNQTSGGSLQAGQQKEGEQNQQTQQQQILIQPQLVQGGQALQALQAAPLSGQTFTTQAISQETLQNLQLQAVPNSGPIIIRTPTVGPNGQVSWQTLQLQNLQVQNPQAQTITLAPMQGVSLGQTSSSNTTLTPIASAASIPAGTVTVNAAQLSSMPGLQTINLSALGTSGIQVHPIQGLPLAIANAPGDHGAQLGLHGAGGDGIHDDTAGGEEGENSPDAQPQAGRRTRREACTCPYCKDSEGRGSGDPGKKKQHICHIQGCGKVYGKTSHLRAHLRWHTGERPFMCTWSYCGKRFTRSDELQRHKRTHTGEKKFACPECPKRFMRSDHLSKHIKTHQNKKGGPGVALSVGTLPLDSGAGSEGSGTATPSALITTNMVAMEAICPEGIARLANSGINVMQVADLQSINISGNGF
Outline: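 Read-out: fluorescence of 6-FAM-labeled, HpaI-digested RT-PCR products separated by capillary electrophoresis. HepG2 cells carried transfected cis-element reporter units and were exposed to chemicals for 24 h; gain or loss of signal fitted relative to DMSO.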

[16] = target: Signal transducer and activator of transcription 3 (Homo sapiens) (UniProt P40763); test: ATG_STAT3_CIS: Attagene CIS-FACTORIAL HepG2 Assay for human Signal Transducer and Activator of Transcription 3 (STAT3) (AID 2282963); conditions: HepG2, Attagene cis-factorial STAT3 reporter transcription; actives raise or lower the signal
Signal transducer and activator of transcription 3 (Homo sapiens), sequence (P40763 whole entry, looked up): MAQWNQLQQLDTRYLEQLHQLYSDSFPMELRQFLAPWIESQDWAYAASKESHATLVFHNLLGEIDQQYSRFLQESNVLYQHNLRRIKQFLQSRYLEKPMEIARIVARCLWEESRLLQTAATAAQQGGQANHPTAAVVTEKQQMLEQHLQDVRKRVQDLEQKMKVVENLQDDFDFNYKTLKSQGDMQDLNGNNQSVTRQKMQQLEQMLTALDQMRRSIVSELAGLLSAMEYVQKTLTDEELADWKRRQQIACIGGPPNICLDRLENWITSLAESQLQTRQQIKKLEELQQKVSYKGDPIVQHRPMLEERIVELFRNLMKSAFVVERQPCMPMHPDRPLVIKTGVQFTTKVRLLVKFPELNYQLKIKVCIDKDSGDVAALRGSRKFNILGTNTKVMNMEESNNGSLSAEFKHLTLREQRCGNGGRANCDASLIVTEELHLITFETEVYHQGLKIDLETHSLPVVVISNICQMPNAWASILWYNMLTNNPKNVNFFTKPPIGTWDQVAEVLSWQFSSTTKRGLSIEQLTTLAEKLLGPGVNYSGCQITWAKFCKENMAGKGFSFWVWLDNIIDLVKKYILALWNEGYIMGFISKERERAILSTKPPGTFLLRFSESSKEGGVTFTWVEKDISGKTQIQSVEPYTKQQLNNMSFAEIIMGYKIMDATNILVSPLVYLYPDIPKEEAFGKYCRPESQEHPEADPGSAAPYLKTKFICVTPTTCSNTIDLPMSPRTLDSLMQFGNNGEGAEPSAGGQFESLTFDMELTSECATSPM
Outline: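 HepG2 cells transiently transfected with cis-element-driven multiple reporter transcription units; after 24 h chemical exposure, reporter mRNA measured by RT-PCR, 6-FAM primer-extension labelling, HpaI digestion and capillary electrophoresis. Bidirectional fitting versus DMSO baseline.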

[17] = ATG_TA_CIS: Attagene CIS-FACTORIAL HepG2 Assay for human TA Basal Promoter (AID 2282964); conditions: HepG2 Attagene CIS-factorial TA basal promoter reporter; actives raise or lower the signal
Outline: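 HepG2 cells transiently transfected with multiplexed cis-promoter reporter units, dosed 24 h. Reporter mRNA measured by RT-PCR, 6-FAM labelling, HpaI digestion and capillary electrophoresis; bidirectional fit versus DMSO baseline, serving as background control.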

[18] = ATG_TCF_b_cat_CIS: Attagene CIS-FACTORIAL HepG2 Assay for human T-Cell-Factor with beta-catenin (TCF/b-cat) (AID 2282965); conditions: HepG2 TCF/beta-catenin cis-reporter transcription, actives raise or lower the signal
Outline: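 HepG2 cells transiently transfected with multiple cis-promoter-regulated reporter transcription units, so endogenous transcription factor activity is measured. Reporter mRNA read 24 hours after dosing by RT-PCR, fluorescent labelling and capillary electrophoresis; bidirectional fitting against DMSO.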

[19] = ATG_SREBP_CIS: Attagene CIS-FACTORIAL HepG2 Assay for human Sterol Regulatory Element Binding (SREBP) (AID 2282962); conditions: HepG2 Attagene cis-factorial SREBP reporter, mRNA; actives raise or lower the signal
Outline: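 Twenty-four hours after chemical dosing of transfected HepG2 cultures, reporter RNA was converted to cDNA, amplified, end-labelled with 6-FAM and resolved by capillary electrophoresis. Responses were fitted relative to DMSO.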

Row | Compound | outcome [1] | outcome [2] | outcome [3] | outcome [4] | outcome [5] | outcome [6] | outcome [7] | outcome [8] | outcome [9] | outcome [10] | AC50 [11] | outcome [12] | outcome [13] | outcome [14] | outcome [15] | outcome [16] | outcome [17] | outcome [18] | outcome [19] | outcome [11]
1 | CCCCCCCCCCCCSC | inactive | inactive | inactive | inactive | inactive | inactive | inactive | inactive | inactive | inactive | 27.3 µM (active) | inactive | inactive | inactive | inactive | inactive | inactive | inactive |  | 
2 | CC(=O)C=CC1=C(C)CCCC1(C)C | inactive | inactive | inactive | inactive | inactive | inactive | inactive | inactive |  | inactive | 0.716 µM (active) |  | inactive | inactive | inactive | inactive |  | inactive | inactive | 
3 | N#Cc1ccc(CC(=NNC(=O)Nc2ccc(OC(F)(F)F)cc2)c2cccc(C(F)(F)F)c2)cc1 | inactive | inactive | inactive | inactive | inactive | inactive | inactive | inactive | inactive | inactive |  | inactive |  | inactive | inactive | inactive | inactive | inactive | inactive | inactive
4 | Sc1nc(S)nc(S)n1 | inactive | inactive | inactive | inactive | inactive | inactive | inactive | inactive |  | inactive |  |  |  | inactive | inactive | inactive | inactive | inactive | inactive | inactive
5 | CCCCO | inactive | inactive | inactive | inactive | inactive | inactive | inactive | inactive |  | inactive |  | inactive |  | inactive | inactive | inactive | inactive | inactive | inactive | inactive
6 | CC1=CCC2C(C1)C2(C)C (configuration not stated) | inactive | inactive | inactive | inactive | inactive |  | inactive | inactive | inactive | inactive | 6.95 µM (active) | inactive | inactive | inactive | inactive | inactive | inactive | inactive | inactive | 
7 | COC(C(=O)O)c1ccccc1 (configuration not stated) | inactive | inactive |  | inactive | inactive | inactive | inactive | inactive | inactive | inactive |  | inactive | inactive |  | inactive | inactive | inactive | inactive | inactive | inactive
8 | NNc1nc(-c2ccc(N)cc2)cs1 | inactive | inactive |  | inactive | inactive | inactive |  | inactive | inactive | inactive |  | inactive | inactive | inactive | inactive | inactive | inactive | inactive | inactive | inactive
9 | O=C1NC(=O)c2ccccc21 | inactive | inactive | inactive | inactive | inactive |  | inactive | inactive | inactive | inactive | 38.5 µM (active) |  |  | inactive | inactive | inactive | inactive | inactive | inactive | 
10 | O=P(c1ccccc1)(c1ccccc1)c1ccccc1 | inactive | inactive | inactive | inactive | inactive | inactive | inactive | inactive | inactive | inactive | 5.59 µM (active) | inactive | inactive | inactive | inactive | inactive | inactive |  |  | 
11 | OC1C(O)C(O)C(O)C(O)C1O (configuration not stated) | inactive | inactive | inactive | inactive | inactive | inactive | inactive | inactive |  | inactive |  |  | inactive | inactive | inactive | inactive | inactive | inactive | inactive | inactive
12 | O=C(O)Cc1cccc2ccccc12 | inactive | inactive | inactive | inactive | inactive | inactive | inactive | inactive |  | inactive |  |  | inactive | inactive | inactive | inactive | inactive |  | inactive | inactive
13 | CC(C#N)(CCC(=O)O)N=NC(C)(C#N)CCC(=O)O (configuration not stated) | inactive | inactive | inactive | inactive | inactive | inactive | inactive | inactive | inactive | inactive | 26.2 µM (active) |  | inactive | inactive | inactive | inactive | inactive |  | inactive | 
14 | CC(C)=CCCC(C)CC=O (configuration not stated) | inactive | inactive | inactive | inactive |  | inactive |  | inactive |  | inactive |  |  | inactive | inactive | inactive | inactive | inactive | inactive | inactive | inactive
15 | COc1cccc(OC)c1 | inactive | inactive | inactive | inactive | inactive | inactive | inactive | inactive | inactive | inactive |  |  | inactive | inactive | inactive | inactive | inactive | inactive |  | inactive
